Among all 1,200 compounds or so, about 480 (40%) were called active. The rule behind the calls is not given here. The set was probably picked from earlier hits. Not all results are given here. Measured potencies and affinities stand elsewhere.
Assay: HepG2 cell cytotoxicity, dose response, cytotoxicity control, CellTiter-Glo luminescence, cherry-pick, set 2 (AID 743395);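 note: 0% = neutral control wells and -100% = positive control wells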
Conditions: HepG2 viability, CellTiter-Glo ATP luminescence, 72 h; series mostly up to 26 µM; activity change, negative = cytotoxicity: at the top concentration

Row | SMILES | activity change, negative = cytotoxicity
1 | O=C(COC(=O)Cc1ccsc1)Nc1cccc(F)c1 | 12.6% (inactive)
2 | NS(=O)(=O)c1ccc(NC(=O)c2cccc3cc4ccccc4nc23)cc1 | -17.1% (inactive)
3 | COc1cccc2cc(C(=O)NCCN3CCOCC3)c(=O)oc12 | -7.51% (inactive)
4 | COc1ccccc1OCCNC(=O)CCNC(=O)c1ccccc1OC | 20.5% (inactive)
5 | O=C1NC(Cc2ccc(O)cc2)c2nc3ccc(Br)cc3c(=O)n2-c2cc3ccccc3cc21 (stereo unspecified) | -15.4% (inactive)
6 | COc1ccccc1S(=O)(=O)N1CC[C@@H]2[C@@H](CO)N(C)c3ccc(-c4ccc(F)cc4)cc3[C@@H]21 | -3.19% [at 7.5 µM] (inactive)
7 | COc1ccccc1Cc1c(-c2ccc(Cl)cc2)nc2ccc(Br)cn12 | -14.7% (inactive)
8 | O=C(O)CCCCCCCCc1cn(Cc2ccc(C(=O)c3ccccc3)cc2)nn1 | -20.9% (inactive)
9 | CC1CCN(S(=O)(=O)N2CCCC(C(=O)NCc3ccccc3Cl)C2)CC1 (stereo unspecified) | 5.63% (inactive)
10 | C[C@@](Cc1ccc(O)c(O)c1)(NN)C(=O)O | -13% (inactive)
11 | Cc1ccc(Nc2nc(CSc3nnc(-c4cccnc4)n3-c3ccccc3F)cs2)cc1 | 0.425% (inactive)
12 | COc1ccc(NC(=O)c2cc(C3CC3)on2)c(OC)c1 | -10.3% (inactive)
13 | Cc1cc(C(=O)CCC(=O)NC(C)c2ccc(S(N)(=O)=O)cc2)c(C)s1 (stereo unspecified) | -14.7% (inactive)
14 | Cc1c(Cl)cccc1NC(=O)C1CC(=O)N(C2CCCC2)C1 (stereo unspecified) | -4.45% (inactive)
15 | COCCNC(=O)C1CCCN(C(=O)c2cc(-c3cccs3)oc2C)CC1 (stereo unspecified) | -5.14% (inactive)
16 | O=C1NN(c2cccc(Br)c2)C(=O)/C1=C\c1ccc(O)cc1 | -6.99% (inactive)
17 | CCN1C(=O)c2cccc3c(S(=O)(=O)N(C(C)=O)c4ccc(OC(C)=O)cc4)ccc1c23 | -11.3% (inactive)
18 | O=C1c2cccc3c([N+](=O)[O-])ccc(c23)C(=O)N1Cc1cccnc1 | -17% (inactive)
19 | Cc1ccc(N2C(=O)c3cccc4c([N+](=O)[O-])ccc(c34)C2=O)c2cccnc12 | 4.68% (inactive)
20 | CCOc1ccc(NC(=O)c2ccc(NC(=O)CN3C(=O)C(=O)N(CC(C)C)C3=O)cc2)cc1 | 10.6% (inactive)
21 | CC1C2CCC(C2)C1OC(=O)c1ccccc1C(=O)O (stereo unspecified) | 9.03% (inactive)
22 | CCCCn1nc(NC(=O)CC)c2cc3cc(OC)ccc3nc21 | 6.47% (inactive)

Row | SMILES | activity change, negative = cytotoxicity
23 | O=C1CCC(CCc2nc3ccccc3[nH]2)(c2ccccc2)C(=O)N1 (stereo unspecified) | -18.2% (inactive)
24 | N#C/C(=C\c1ccccn1)c1nc2ccccc2s1 | 6.64% (inactive)
25 | O=C(C[C@@H]1C[C@H]2c3cc(NC(=O)CC4CC4)ccc3O[C@H]2[C@H](CO)O1)NCc1cccc(F)c1 | 21.2% (inactive)
26 | COC(=O)C1(C)CCCC2(C)C3CCC(C(C)C)C(CO)C3C(CO)CC12 (stereo unspecified) | 0.453% (inactive)
27 | CCSc1nnc(N2C(=O)C(O)=C(C(=O)c3ccco3)C2c2cccc(OC)c2)s1 (stereo unspecified) | -4.25% (inactive)
28 | Cc1cccc(C)c1OCC(=O)OCC(=O)Nc1ccc(Cl)cn1 | -11.6% (inactive)
29 | O=C(Nc1ccc(Cl)cn1)c1cccc2ccccc12 | -22.4% (inactive)
30 | CC(=Nc1ccccc1O)c1sc2ccccc2c1O | -19.2% (inactive)
31 | COc1ccc(N=C2C(=O)N3CCCc4cccc2c43)cc1 | 4.45% (inactive)
32 | CCN(C(=O)CSc1nc2ccccc2c(=O)n1-c1ccccc1F)C1CCS(=O)(=O)C1 (stereo unspecified) | 11.7% (inactive)
33 | O=C(CN1C(=O)NC2(CCCCCCC2)C1=O)Nc1ccc(Br)cc1 | -19.5% (inactive)
34 | Nc1ccccc1C(=O)N1O[C@@H]2C=C[C@H]1C2 | 8.44% (inactive)
35 | CCOC(=O)c1sc(NC(=O)c2c(CC)noc2C)nc1C | 2.39% (inactive)
36 | CCOC(=O)c1sc2nc(Cc3ccc(Cl)cc3)[nH]c(=S)c2c1C | 9.81% (inactive)
37 | Cc1noc(C)c1C(=O)NCC1COc2ccccc2O1 (stereo unspecified) | -0.188% (inactive)
38 | CC1CCN(C(=O)c2ccc(S(=O)(=O)N3CCCC3)cc2)CC1 | -3.57% (inactive)
39 | N#CC1c2ccccc2-c2ccccc2N1C(=O)c1ccccc1 (stereo unspecified) | -5.27% (inactive)
40 | Cc1ccc(NC(=O)CSC2=NN3CCCC(=O)N=C3S2)c(C)c1 | 0.014% (inactive)
41 | Fc1ccccc1/C=N/NC(=S)Nc1ccc(Cl)cc1Cl | -15.1% (inactive)
42 | COc1ccc(Cl)cc1NC(=O)CN(C)CC(=O)Nc1cc(OC)c(OC)c(OC)c1 | -28.5% (inactive)
43 | COc1cccc(NC(=O)CN2C(=O)NC3(CCCCCC3)C2=O)c1 | -8.11% (inactive)
44 | CC(=O)Nc1ccc(NC(=O)COc2cccc3c2OC(C)(C)C3)cc1 | -0.938% (inactive)

Row | SMILES | activity change, negative = cytotoxicity
45 | CCOC1=C/C(=C/c2c(N)n3nc(S(=O)(=O)CC)sc3nc2=O)C=CC1=O | -8.59% (inactive)
46 | Fc1ccc(/C=N/NC(=S)Nc2ccc(Cl)cc2Cl)cc1 | -9.99% (inactive)
47 | COc1ccc(C=NNC(=O)CCCC(=O)NN=Cc2ccc(OC)c(O)c2)cc1O | -6.49% (inactive)
48 | Cc1cccc(NC(=O)c2ccccc2NC(=O)C2CCCCC2)c1C | -14.9% (inactive)
49 | COc1ccc(/C=N/NC(=O)c2c(C)nc3ccc(Br)cn23)cc1OC | -12.8% (inactive)
50 | COc1cc(/C=C/C(=O)c2ccc3c(c2)OCO3)cc(Cl)c1O | -21.8% (inactive)
51 | Cc1cc(NC(=O)CN2C(=O)NC3(CCCCCC3)C2=O)ccc1Br | -16.8% (inactive)
52 | Cc1cnc(NC(=O)CCc2ccccc2)s1 | -13.8% (inactive)
53 | COc1cc(C(=O)NCC2CCCO2)ccc1OCc1ccc(Cl)cc1 (stereo unspecified) | -13.4% (inactive)
54 | CCC1=Nc2cc(C(=O)NCc3cccnc3)ccc2Sc2ccc(C)cc21 | -33.6% (inactive)
55 | CCn1c(SC(C)C(=O)NCC2CCCO2)nc2ccccc21 (stereo unspecified) | -11% (inactive)
56 | COc1ccccc1OCC(O)CN1C(=O)NC(C)(C)C1=O (stereo unspecified) | 7.53% (inactive)
57 | C/C=C/c1ccc([C@H]2[C@@H](CNC(=O)CC)N(C(=O)COC)[C@H]2CO)cc1 | 7.05% (inactive)
58 | CCN(C(=O)COC(=O)/C=C/c1c(C)nn(-c2ccccc2)c1C)c1c(N)n(Cc2ccccc2)c(=O)[nH]c1=O | 7.63% (inactive)
59 | CN(Cc1ccco1)c1ncnc2ccc(-c3ccc4c(ccn4C)c3)cc12 | -34.1% (inactive)
60 | COc1ccccc1C(=O)Nc1ccc2c(c1)nc(CCNC(=O)c1ccco1)n2C | -32.2% (inactive)
61 | CC1(C)Cc2c(c(-c3ccco3)nc3sc4c(NCCN5CCOCC5)ncnc4c23)CO1 | -8.98% (inactive)
62 | CN(CCOc1ccc(Cl)cc1)C(=O)c1cccc(S(=O)(=O)N2CCN(c3ccccc3)CC2)c1 | -24.9% (inactive)
63 | O=C(c1cccc(S(=O)(=O)N2CCOCC2)c1)N1CCCC(C(F)(F)F)C1 (stereo unspecified) | 0.18% (inactive)
64 | CCN(CC)S(=O)(=O)c1ccc(NC(=O)C2CC(=O)N(c3ccc4c(c3)OCCO4)C2)cc1 (stereo unspecified) | -18.8% (inactive)
65 | Cc1cc(C(=O)N/N=C/c2ccc3c(c2)OCO3)c2ccccc2n1 | -21.4% (inactive)
66 | Cn1cc(C(=O)OCC2CCN(CCNS(C)(=O)=O)CC2)c2ccccc21 | -10.9% (inactive)
